Measured values from the supplement of paper PMC10849652.
Of roughly 7,900 targets only a part is listed; those with a hit were picked by preference. About 0.6% of all pairs of compound and target were hits.

Legend:
Test in all cases: log2 fold change, soluble protein after heating vs DMSO (PISA); higher = thermal stabilisation; K562 cells, 10 uM, 30 min; active = over 0.2 and 3.5 SD of the protein, either way, in both replicates (recomputed)
IRAK-1-4 Inhibitor I = compound: C1COCCN1CCN2C3=CC=CC=C3N=C2NC(=O)C4=CC(=CC=C4)[N+](=O)[O-] [IRAK-1-4 Inhibitor I]
Method in brief: (§1)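 K562 cells at 2×10^6 cells/mL were given 10 μM compound for 30 min. Aliquots then went through 3 min of heating across 48°C-58°C, were pooled, and were extracted in PBS with 0.5% NP-40 at 4°C, and the supernatant after 21,000xg for 90 min was quantified by TMTpro 16plex LC-MS/MS with channel sums equalised. Thermal stability relative to control samples, from duplicates, is given as log2 fold change.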

ibrutinib = compound: C=CC(=O)N1CCC[C@@H](n2nc(-c3ccc(Oc4ccccc4)cc3)c3c(N)ncnc32)C1 [ibrutinib]
Method in brief: as §1

[1] = compound: CC(=O)c1cnc2ccc(-c3cc(Cl)c(O)c(Cl)c3)nc2c1N[C@H]1CC[C@H](CN(C)C)CC1
Method in brief: as §1

ralimetinib = compound: CC(C)(C)Cn1c(N)nc2ccc(-c3[nH]c(C(C)(C)C)nc3-c3ccc(F)cc3)nc21 [ralimetinib]
Method in brief: as §1

[2] = compound: CC(C)(O)CC(=O)NCCn1ccc2ncnc(Nc3ccc(Oc4cccc(C(F)(F)F)c4)c(Cl)c3)c21
Method in brief: as §1

[3] = compound: CC(C)C1=C2N=C(C=C(N2N=C1)NCC3=CC=CC=C3)NCCCCCCN
Method in brief: as §1

[4] = compound: CC(C)C[C@@H](C=O)NC(=O)[C@H](CC(C)C)NC(=O)[C@H](CC(C)C)NC(=O)OCc1ccccc1
Method in brief: as §1

pinometostat = compound: CC(C)N(C[C@H]1O[C@@H](n2cnc3c(N)ncnc32)[C@H](O)[C@@H]1O)[C@H]1C[C@@H](CCc2nc3cc(C(C)(C)C)ccc3[nH]2)C1 [pinometostat]
Method in brief: as §1

[5] = compound: CC1=C(C(CC(=O)N1)C2=CC=C(C=C2)C(F)(F)F)C(=O)NC3=C(C=C4C(=C3)C=NN4)F
Method in brief: as §1

[6] = compound: CC1=C(C2=C(C=C1)C(=O)C3=CC=CC=C3N2CCCN)C
Method in brief: as §1

[7] = compound: CC1=C(C=C(C=C1)NC(=O)C2=CC(=CC=C2)C(C)(C)C#N)NC3=CC4=C(C=C3)N=CN(C4=O)C
Method in brief: as §1

[8] = compound: CC1=C(C=C(C=C1)NC(=O)C2=CC(=CC=C2)N(C)C)NC(=O)C3=CC=C(C=C3)O
Method in brief: as §1

[9] = compound: CC1=CC=C(C=C1)SC2=C3C=C(SC3=CN=C2)C(=O)N
Method in brief: as §1

[10] = compound: CC1=NC(=CC=C1)C2=C(N=C(N2)C(C)(C)C)C3=CC4=NC=CN=C4C=C3
Method in brief: as §1

Nexturastat A = compound: CCCCN(Cc1ccc(C(=O)NO)cc1)C(=O)Nc1ccccc1 [Nexturastat A]
Method in brief: as §1

vemurafenib = compound: CCCS(=O)(=O)Nc1ccc(F)c(C(=O)c2c[nH]c3ncc(-c4ccc(Cl)cc4)cc23)c1F [vemurafenib]
Method in brief: as §1

[11] = compound: CCCS(=O)(=O)Nc1ccc(F)c(C(=O)c2c[nH]c3ncc(Cl)cc23)c1F
Method in brief: as §1

[12] = compound: CCCc1cc(C)[nH]c(=O)c1CNC(=O)c1cc(-c2ccnc(N3CCN(C)CC3)c2)cc2c1cnn2C(C)C
Method in brief: as §1

givinostat = compound: CCN(CC)Cc1ccc2cc(COC(=O)Nc3ccc(C(=O)NO)cc3)ccc2c1 [givinostat]
Method in brief: as §1

barasertib = compound: CCN(CCCOc1ccc2c(Nc3cc(CC(=O)Nc4cccc(F)c4)[nH]n3)ncnc2c1)CCOP(=O)(O)O [barasertib]
Method in brief: as §1

Measured: log2 fold change

NDUFS4 (UniProt O43181)
UniProt O43181, sequence (O43181 whole entry, looked up): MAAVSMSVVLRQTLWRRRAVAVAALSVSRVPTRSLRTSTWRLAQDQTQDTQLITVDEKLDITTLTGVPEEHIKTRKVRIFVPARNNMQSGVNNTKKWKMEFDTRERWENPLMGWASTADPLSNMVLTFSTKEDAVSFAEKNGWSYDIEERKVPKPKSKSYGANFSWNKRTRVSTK
active: [4] 0.274
inactive: IRAK-1-4 Inhibitor I 0.076 | ibrutinib 0.029 | [1] 0.062 | ralimetinib 0.015 | [2] 0.022 | [3] 0.007 | pinometostat 0.013 | [5] 0.046 | [6] -0.193 | [7] 0.03 | [8] 0.024 | [9] -0.069 | [10] -0.033 | Nexturastat A 0.032 | vemurafenib -0.061 | [11] -0.06 | [12] -0.033 | givinostat -0.083 | barasertib -0.062

OXA1L (UniProt Q15070)
inactive: IRAK-1-4 Inhibitor I 0.05 | ibrutinib 0.011 | [1] 0.03 | ralimetinib -0.037 | [2] 0.006 | [3] -0.209 | [4] -0.004 | pinometostat 0 | [5] 0.016 | [6] -0.018 | [7] -0.013 | [8] 0.01 | [9] 0.02 | [10] 0.01 | Nexturastat A -0.021 | vemurafenib 0.022 | [11] -0.013 | [12] -0.049 | givinostat 0.003 | barasertib -0.012

MKNK1 (UniProt Q9BUB5)
UniProt Q9BUB5, sequence (Q9BUB5 whole entry, looked up): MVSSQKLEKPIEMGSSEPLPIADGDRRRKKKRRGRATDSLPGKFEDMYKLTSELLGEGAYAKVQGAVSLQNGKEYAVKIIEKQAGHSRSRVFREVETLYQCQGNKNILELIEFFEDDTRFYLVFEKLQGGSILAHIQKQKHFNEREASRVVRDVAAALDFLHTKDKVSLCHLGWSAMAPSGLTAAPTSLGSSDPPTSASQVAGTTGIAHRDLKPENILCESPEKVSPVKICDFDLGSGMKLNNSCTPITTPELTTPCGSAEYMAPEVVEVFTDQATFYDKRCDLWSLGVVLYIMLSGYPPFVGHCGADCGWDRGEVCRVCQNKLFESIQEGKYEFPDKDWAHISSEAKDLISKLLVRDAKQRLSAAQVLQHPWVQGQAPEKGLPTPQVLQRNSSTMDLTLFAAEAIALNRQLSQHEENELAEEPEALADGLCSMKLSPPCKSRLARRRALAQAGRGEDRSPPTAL
inactive: IRAK-1-4 Inhibitor I -0.078 | ibrutinib -0.034 | [1] 0.059 | ralimetinib 0.117 | [2] -0.032 | [3] -0.065 | [4] 0.168 | pinometostat -0.019 | [5] -0.018 | [6] 0.057 | [7] -0.008 | [8] -0.051 | [9] 0.03 | [10] 0.115 | Nexturastat A -0.094 | vemurafenib 0.021 | [11] 0.035 | [12] 0.022 | givinostat 0.012 | barasertib 0.033

NME2P1 (UniProt O60361)
UniProt O60361, sequence (O60361 whole entry, looked up): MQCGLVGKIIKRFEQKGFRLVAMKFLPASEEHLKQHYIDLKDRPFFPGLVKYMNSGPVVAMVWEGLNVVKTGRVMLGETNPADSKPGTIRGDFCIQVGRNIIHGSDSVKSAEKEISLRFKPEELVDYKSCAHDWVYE
inactive: IRAK-1-4 Inhibitor I -0.019 | ibrutinib -0.18 | [1] -0.033 | ralimetinib 0.032 | [2] -0.024 | [3] -0.072 | [4] -0.135 | pinometostat 0.037 | [5] 0.149 | [6] 0.031 | [7] 0.06 | [8] 0.017 | [9] 0.065 | [10] 0.004 | Nexturastat A -0.164 | vemurafenib 0.038 | [11] -0.043 | [12] -0.102 | givinostat 0.09 | barasertib 0.12

NEMP1 (UniProt O14524)
UniProt O14524, sequence (O14524 whole entry, looked up): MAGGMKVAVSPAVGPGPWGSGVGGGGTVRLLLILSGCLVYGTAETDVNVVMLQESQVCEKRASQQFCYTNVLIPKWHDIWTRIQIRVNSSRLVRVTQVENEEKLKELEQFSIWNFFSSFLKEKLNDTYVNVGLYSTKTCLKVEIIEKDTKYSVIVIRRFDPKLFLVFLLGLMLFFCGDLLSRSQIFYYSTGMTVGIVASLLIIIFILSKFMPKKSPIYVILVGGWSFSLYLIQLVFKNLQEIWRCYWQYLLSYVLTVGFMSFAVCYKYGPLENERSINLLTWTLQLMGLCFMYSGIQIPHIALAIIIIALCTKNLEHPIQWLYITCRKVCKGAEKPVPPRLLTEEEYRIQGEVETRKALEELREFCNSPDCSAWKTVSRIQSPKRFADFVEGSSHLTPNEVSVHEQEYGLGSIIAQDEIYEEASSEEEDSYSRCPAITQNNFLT
active: [3] -0.508
inactive: IRAK-1-4 Inhibitor I 0.003 | ibrutinib -0.01 | [1] -0.081 | ralimetinib -0.03 | [2] -0.023 | [4] 0.08 | pinometostat 0.009 | [5] 0.099 | [6] -0.119 | [7] -0.051 | [8] 0.037 | [9] 0.031 | [10] -0.022 | Nexturastat A -0.057 | vemurafenib -0.084 | [11] -0.041 | [12] -0.001 | givinostat -0.061 | barasertib -0.034

MSH6 (UniProt P52701)
UniProt P52701, sequence (P52701 whole entry, looked up): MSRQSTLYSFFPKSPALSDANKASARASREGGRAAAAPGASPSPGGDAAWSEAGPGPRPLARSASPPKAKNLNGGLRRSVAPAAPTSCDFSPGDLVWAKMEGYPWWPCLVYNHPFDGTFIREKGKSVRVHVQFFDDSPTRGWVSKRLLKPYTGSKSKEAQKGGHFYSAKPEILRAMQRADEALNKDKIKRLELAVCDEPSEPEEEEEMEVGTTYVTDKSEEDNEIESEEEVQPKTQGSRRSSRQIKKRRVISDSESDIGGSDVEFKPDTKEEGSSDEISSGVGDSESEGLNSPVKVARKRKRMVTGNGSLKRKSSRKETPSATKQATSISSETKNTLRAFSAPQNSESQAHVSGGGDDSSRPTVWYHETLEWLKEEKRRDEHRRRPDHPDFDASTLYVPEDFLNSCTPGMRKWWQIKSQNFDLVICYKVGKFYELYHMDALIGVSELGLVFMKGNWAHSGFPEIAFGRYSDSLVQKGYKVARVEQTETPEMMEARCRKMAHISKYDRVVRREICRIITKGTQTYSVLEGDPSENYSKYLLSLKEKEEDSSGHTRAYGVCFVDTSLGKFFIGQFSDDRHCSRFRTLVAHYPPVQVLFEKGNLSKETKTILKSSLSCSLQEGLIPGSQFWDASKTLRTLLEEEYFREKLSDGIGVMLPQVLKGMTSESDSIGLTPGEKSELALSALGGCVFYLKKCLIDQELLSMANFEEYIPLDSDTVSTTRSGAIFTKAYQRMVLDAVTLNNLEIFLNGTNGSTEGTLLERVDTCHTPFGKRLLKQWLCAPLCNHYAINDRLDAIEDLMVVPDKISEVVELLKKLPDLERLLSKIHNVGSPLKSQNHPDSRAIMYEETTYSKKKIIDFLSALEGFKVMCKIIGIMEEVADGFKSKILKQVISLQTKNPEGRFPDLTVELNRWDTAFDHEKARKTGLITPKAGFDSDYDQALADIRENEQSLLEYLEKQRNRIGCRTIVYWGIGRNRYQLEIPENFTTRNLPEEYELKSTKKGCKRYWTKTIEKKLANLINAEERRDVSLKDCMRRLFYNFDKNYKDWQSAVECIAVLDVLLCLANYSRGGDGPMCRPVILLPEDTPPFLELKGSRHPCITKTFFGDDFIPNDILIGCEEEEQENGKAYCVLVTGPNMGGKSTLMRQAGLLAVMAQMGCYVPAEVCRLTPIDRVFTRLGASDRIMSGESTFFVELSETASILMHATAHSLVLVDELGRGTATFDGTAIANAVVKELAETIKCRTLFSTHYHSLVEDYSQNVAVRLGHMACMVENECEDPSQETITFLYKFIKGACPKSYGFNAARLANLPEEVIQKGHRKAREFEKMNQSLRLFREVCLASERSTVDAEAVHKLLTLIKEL
inactive: IRAK-1-4 Inhibitor I -0.18 | ibrutinib -0.088 | [1] -0.121 | ralimetinib -0.024 | [2] -0.299 | [3] -0.544 | [4] 0.039 | pinometostat -0.005 | [5] 0.053 | [7] 0.076 | [8] -0.078 | [9] 0.112 | [10] 0.108 | Nexturastat A -0.049 | vemurafenib 0.119 | [11] 0.194 | [12] 0.03 | givinostat 0.35 | barasertib 0.171
active: [6] 0.884

NDUFA7 (UniProt O95182)
UniProt O95182, sequence (O95182 whole entry, looked up): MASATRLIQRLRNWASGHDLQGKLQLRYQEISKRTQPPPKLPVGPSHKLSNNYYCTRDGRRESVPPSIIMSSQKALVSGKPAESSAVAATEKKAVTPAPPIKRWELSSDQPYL
inactive: IRAK-1-4 Inhibitor I 0.169 | ibrutinib 0.024 | [1] -0.014 | ralimetinib -0.017 | [2] -0.192 | [3] -0.063 | [4] 0.158 | pinometostat 0.074 | [5] 0.038 | [6] 0.033 | [7] -0.013 | [8] 0 | [9] -0.007 | [10] -0.021 | Nexturastat A -0.035 | vemurafenib -0.045 | [11] 0.019 | [12] -0.079 | givinostat -0.024 | barasertib -0.011

NFE2 (UniProt Q16621)
UniProt Q16621, sequence (Q16621 whole entry, looked up): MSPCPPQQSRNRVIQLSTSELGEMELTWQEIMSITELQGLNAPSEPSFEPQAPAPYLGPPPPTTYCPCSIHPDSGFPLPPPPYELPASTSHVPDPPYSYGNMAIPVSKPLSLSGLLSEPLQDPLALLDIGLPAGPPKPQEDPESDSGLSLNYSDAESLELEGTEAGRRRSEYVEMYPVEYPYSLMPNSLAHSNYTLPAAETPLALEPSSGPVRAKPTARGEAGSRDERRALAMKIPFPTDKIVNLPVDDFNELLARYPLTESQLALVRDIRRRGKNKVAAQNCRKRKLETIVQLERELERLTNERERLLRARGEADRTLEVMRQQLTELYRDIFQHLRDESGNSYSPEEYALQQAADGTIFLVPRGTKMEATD
inactive: IRAK-1-4 Inhibitor I 0.053 | ibrutinib -0.039 | [1] 0.016 | ralimetinib -0.06 | [2] 0.01 | [3] -0.119 | [4] 0.184 | pinometostat -0.001 | [5] 0.037 | [7] -0.09 | [8] 0.064 | [9] 0.017 | [10] 0.034 | Nexturastat A 0.044 | vemurafenib -0.087 | [11] 0.043 | [12] -0.009 | givinostat 0.087 | barasertib -0.003
active: [6] -0.285
